# BioA inh-1 – BioA (M. tuberculosis) enzyme inhibition. purified M. tuberculosis BioA enzyme, plate reader. inhibition, % at 9.99 µM. 360,000 compounds, 0.096% hits; in the data active means inhibition above about 40%; inconclusive means no clear call, values can overlap the other calls
# Mtb UGM inh – Mtb UDP-galactopyranose mutase inhibition. P9WIQ1. purified UGM, fluorescence polarization probe displacement. inhibition, % at 10 µM. 320,000 compounds, 0.06% hits. AID 504406; in the data active means inhibition above about 10%, passing the limit was not always enough; inconclusive means no clear call, values can overlap the other calls
# TcdB GH inh – inhibitors of Clostridioides difficile toxin B glycohydrolase | TcdB glycohydrolase enzymatic assay, plate reader | 350,000 compounds, 0.24% hits | inhibition, % at 9.99 µM; in the data active means inhibition above about 10%
# Rv3671c protease – inhibitors of M. tuberculosis serine protease Rv3671c; P9WHR9; inhibition, % at 5.96 µM; 320,000 compounds, 0.048% hits; AID 2606; in the data active means inhibition above about 38%;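 further: extracellular domain of Rv3671c used as enzyme; 0% = enzyme with DMSO and 100% = no enzyme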
# FadD28 binding – blocks FadD28 binding to the bisubstrate probe | AID 588549 | 360,000 compounds, 0.22% hits | inhibition, % at 12.5 µM | fluorescence polarization; in the data active means inhibition above about 8.5%, passing the limit was not always enough; inconclusive means no clear call, values can overlap the other calls
# RecA intein inh – Mtb RecA intein splicing inhibition | 290,000 compounds, 0.75% hits | AID 2221 | inhibition, % (concentration not given with the values) | cell-free RecA intein splicing, fluorescence | P9WHJ3; in the data active means inhibition above about 30%; inconclusive means no clear call, values can overlap the other calls;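 further: 0% = vehicle wells and 100% = reference inhibitor control wells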
# BioA inh-2 – inhibitors of Mycobacterium tuberculosis BioA enzyme; shares compounds with BioA inh-1; 310 tested, under 10 active; AID 651679; max activity, %; purified BioA enzyme, plate reader, dose response;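 further: top concentration of the dilution series was 10 µM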
# Target sequence (P9WQ81 whole entry, looked up): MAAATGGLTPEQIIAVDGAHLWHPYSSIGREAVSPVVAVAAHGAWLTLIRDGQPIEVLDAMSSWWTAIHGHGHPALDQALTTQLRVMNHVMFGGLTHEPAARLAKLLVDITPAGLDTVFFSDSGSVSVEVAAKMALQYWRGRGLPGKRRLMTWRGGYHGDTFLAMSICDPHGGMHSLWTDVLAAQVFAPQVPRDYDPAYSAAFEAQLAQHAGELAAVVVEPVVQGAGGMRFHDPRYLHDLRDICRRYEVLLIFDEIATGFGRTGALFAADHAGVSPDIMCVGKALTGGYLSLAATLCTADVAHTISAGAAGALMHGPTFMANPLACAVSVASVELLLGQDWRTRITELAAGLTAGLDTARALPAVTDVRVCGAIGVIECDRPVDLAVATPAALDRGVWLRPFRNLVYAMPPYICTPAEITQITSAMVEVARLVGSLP
# HepG2 tox 2 – cytotoxicity in HepG2 cells; 310 tested, under 10 active; max activity, %; AID 651898; shares compounds with BioA inh-1; plate reader
# 3T3 cytotox 5 – NIH3T3 viability loss; shares compounds with BioA inh-1; NIH3T3 cytotoxicity, plate reader; activity change, negative = cytotoxicity, % at 26 µM; 310 tested, under 10 active; AID 651900
# Starred values were filed as active, the others as inactive; i = inactive; ? = inconclusive; . = no result shown; [ ] = remark or other dose. Most compounds without a hit are left out; they make up all but 0.9% or so of the library. Unless noted, how the calls were made is not given here.
SMILES,BioA inh-1,Mtb UGM inh,TcdB GH inh,Rv3671c protease,FadD28 binding,RecA intein inh,BioA inh-2,HepG2 tox 2,3T3 cytotox 5
C[C@@H]1CN([C@@H](C)CO)C(=O)Cc2cc(NC(=O)Cn3cnnn3)ccc2O[C@H]1CN(C)Cc1ccc2c(c1)OCO2,55.6*,.,-0.7,.,.,.,-5.8,i,-4.8
COc1cc(-c2nc3ccccc3nc2-c2ccc(O)c(OC)c2)ccc1O,51.0*,-1.0,9.6,-0.7,-1.9,1.2,-5.8,12.1,2.0
O=C(NC(=S)Nn1cnnc1)c1ccc(F)cc1Cl,-0.6,-0.2,1.2,-6.9,-2.9,-1.4,.,.,.
COc1ccccc1NC(=O)N1C[C@@H](C)[C@H](OC)CN(C)C(=O)c2ccc(NC(=O)c3cnccn3)cc2OC[C@H]1C,-0.6,.,-0.5,.,.,.,.,.,.
O=C(C1CC1)N1CC[C@@H]2[C@H]1c1cc(Br)ccc1N[C@@H]2CO,88.0*,.,.,.,.,.,-3.4,i,-7.2
CCOC(=O)c1c(C)[nH]c2cc(Br)c(OC)cc12,-0.6,1.8,.,-5.3,-4.0,-3.6,.,.,.
CC=Cc1ccc2n(c1=O)C[C@H]1[C@H](CO)[C@@H](C(=O)OC)N(CCc3ccccc3)[C@@H]21 (mixture of isomers),2.8,.,0.0,.,.,.,.,.,.
N#C[C@H]1[C@@H](c2ccccc2)[C@@H](CO)N1C(=O)Nc1cccc(F)c1,76.6*,.,-0.5,.,.,.,16.7,i,7.9
CCc1c(C(=O)NCCc2ccc(OC)c(OC)c2)[nH]c(C)c1C(C)=O,59.7*,-5.8,.,-11.2,-2.3,.,-8.8,9.6,-5.8
Nc1c(N2CCOCC2)cc(Cl)c2nonc12,0.6,-0.3,.,-7.3,0.8,0.0,.,.,.
COc1cc(/C=N/NC(=O)c2ccc(Cl)cc2)ccc1OCC(=O)N1CC(C)OC(C)C1 (stereo not given),0.7,-1.8,0.9,-5.8,-1.6,-2.8,.,.,.
CN1CCN(C(=O)C[C@@H]2CC[C@@H]3[C@H](COC[C@H](O)CN3C(=O)Nc3cc(Cl)cc(Cl)c3)O2)CC1,0.8,.,0.0,.,.,.,.,.,.
Cc1ccc2c(c1)c(C)cc[n+]2Cc1ccccc1,2.1,2.0,.,-3.4,0.7,2.3,.,.,.
CC(C)C#Cc1cnc2c(c1)C(=O)N([C@H](C)CO)C[C@H](C)[C@H](CN(C)C(=O)c1cccnc1)O2,-3.0,.,1.5,.,.,.,.,.,.
O=C(Nc1ccc(Cl)c(-c2nc3ccccc3[nH]2)c1)c1cccnc1,64.3*,2.4,.,-22.2,-13.8,1.3,23.3,21.6,-6.2
C[C@@H]1CN([C@@H](C)CO)C(=O)c2cc(NC(=O)Nc3ccccc3)ccc2O[C@@H](C)CCCCO[C@@H]1CN(C)C,-0.2,.,-1.8,.,.,.,.,.,.
C[C@@H]1CN([C@H](C)CO)C(=O)Cc2cc(NC(=O)Cn3cnnn3)ccc2O[C@H]1CN(C)Cc1ccc2c(c1)OCO2,62.6*,.,0.0,.,.,.,-6.7,i,6.7[23.5 µM]
CCc1nn(CCCC(=O)N(C)Cc2ccccc2)c(=O)c2cc3occc3n12,49.8*,-0.9,2.0,3.9,0.1,3.8,-10.1,-20.0,-13.4
COc1ccc(C2c3c(-c4cc(Cl)c(C)cc4O)n[nH]c3C(=O)N2Cc2cccnc2)cc1OC (stereo not given),55.9*,2.0,.,-5.2,-8.2,2.4,-6.1,-10.4,-6.3
COc1ccccc1-c1cc(C(F)(F)F)nc(S(=O)(=O)CCCC(=O)O)n1,60.4*,3.5,.,-4.7,-4.6,23.7,-7.5,-2.5,-8.1
Cc1noc(C)c1NC(=O)N(C)C[C@@H]1Oc2ncc(C3=CCCC3)cc2C(=O)N([C@H](C)CO)C[C@@H]1C,-4.1,.,-1.1,.,.,.,.,.,.
COc1cc2c3nnc(-c4ccccc4)c-3cn(Cc3ccc(F)cc3)c2cc1OC,.,5.1,1.5,-4.0,-7.4,-124.2,.,.,.
C[C@H]1CN([C@@H](C)CO)C(=O)Cc2cc(NS(=O)(=O)c3ccc(F)cc3)ccc2O[C@H]1CN(C)S(=O)(=O)c1ccccc1,0.2,.,1.9,.,.,.,.,.,.
O=C(Cc1ccncc1)NCC[C@H]1CC[C@@H](NC(=O)C2CCCC2)[C@@H](CO)O1,-3.2,.,-1.6,.,.,.,.,.,.
CCN(CC)CCNC(=O)c1cn(CC)c2ccc(S(=O)(=O)N3CCc4ccccc4C3)cc2c1=O,58.5*,0.3,2.2,-1.5,-2.4,-2.6,-6.2,-7.6,0.1
COCCOC(=O)C1=C(C)NC2(O)c3ccccc3C(=O)C12O (stereo not given),.,0.8,.,-85.4,1.2,12.0,.,.,.
C/C=C/c1ccc2c(c1)O[C@@H](CN(C)C(=O)Nc1ccccc1)[C@H](C)CN([C@H](C)CO)S2(=O)=O,41.7*,.,0.9,.,.,.,-4.8,i,3.5
CCn1c(N)c(C(=O)NCC2CCCO2)sc1=S (stereo not given),0.2,-1.9,.,1.2,-2.2,-2.6,.,.,.
C[C@H](CO)N1C[C@H](C)[C@@H](CN(C)Cc2ccc(Oc3ccccc3)cc2)Oc2ccc(NS(C)(=O)=O)cc2CC1=O,0.7,.,0.3,.,.,.,.,.,.
